# Test results published in PubChem BioAssay.
# Several values for one entry are separate records, joined by “and”; a condition that tells them apart may be missing. Equal values may be shown once. Results filed as inconclusive are left out. Where a structure was tested more than once in an assay, its records may differ in their call. Activity calls are given as the source filed them. Unless noted, no stated cut-off is given here; in the data, active means inhibition above about 80%; inactive means the rest.
# Experiments:
# [1] = viability loss in pontine glioma line – cell-based, SU-DIPG-XXV, MIPE5.0, CellTiter-Glo, qHTS, dose response (AID 1347065; cut-off not given, nearly all actives have AC50 up to about 26 µM;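 further: cells exposed to compound for 48 hours before ATP readout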); details: CellTiter-Glo ATP luminescence
# [2] = sensitizers of A549 cells to miR-34 induction, primary screen, imaging, A549 dox-inducible miR-34, nuclei and caspase counts (AID 1347080;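 active means compounds whose cell count with miR-34 switched on is under 0.7 times the count with it off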); details: A549 miR-34 inducible, Hoechst nuclei count, 48 h
# [3] = survival rescue of mitochondrial mutant cells in low glucose, primary screen, MELAS cybrids, Rieske KO mouse fibroblasts, CellTiter-Glo (AID 1508586;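 active means mean z-score across replicates of 1.96 or higher in either the MELAS or the Rieske mutant cell line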;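 further: z relative to plate mean and SD of compound and empty wells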)
# [4] = LFS_MB_P medulloblastoma growth inhibition, cell-based, chromothripsis tumors, cisplatin or BGB combos (AID 1671449); details: LFS_MB_P medulloblastoma cells;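 further: cells exposed for 96 hours; 0% = vehicle DMSO and 100% = killing by high DMSO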
# [5] = HDN33 neuroblastoma growth inhibition, cell-based, chromothripsis tumors, cisplatin or BGB combos (AID 1671450); details: HDN33 neuroblastoma cells, stronger effect = higher value;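 further: cells exposed to compound for four days; 0% = vehicle DMSO and 100% = cell killing by high DMSO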
# [6] = ICB984 medulloblastoma cell growth inhibition, synergistic combos for chromothripsis tumors, cisplatin or BGB combos (AID 1671451; call rule not given here;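 further: cells exposed for 96 hours before readout; 0% = vehicle DMSO and 100% = killing by high DMSO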); details: ICB984 medulloblastoma cells, drug combinations, stronger effect = higher value
# [7] = LFS_MB_1R medulloblastoma cell growth inhibition, synergistic combos for chromothripsis tumors, cisplatin or BGB combos (AID 1671452); details: LFS_MB_1R medulloblastoma cells, stronger effect = higher value;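 further: cells exposed for 96 hours before readout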
# [8] = HTB85 osteosarcoma cell growth inhibition, synergistic combos for chromothripsis tumors, BGB or cisplatin IC20 combos (AID 1671453); details: HTB85 osteosarcoma cells, drug combinations, stronger effect = higher value;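 further: cells exposed for 96 hours before readout; 0% = vehicle DMSO and 100% = high DMSO killing control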
# [9] = CRL2098 osteosarcoma cell growth inhibition, synergistic combos for chromothripsis tumors, BGB or cisplatin IC20 combos (AID 1671454); details: CRL2098 osteosarcoma cells, drug combinations, stronger effect = higher value;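 further: cells exposed for 96 h before readout; 0% = vehicle DMSO and 100% = killing by high DMSO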
# [10] = HD-MB03 medulloblastoma cell growth inhibition, synergistic combos for chromothripsis tumors, BGB or cisplatin IC20 combos (AID 1671455; in the data active means inhibition above about 83%;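 further: 0% = vehicle DMSO and 100% = high DMSO as cytotoxic control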); details: HD-MB03 medulloblastoma cells, stronger effect = higher value
# [11] = UWB1.289 ovarian carcinoma cell growth inhibition, synergistic combos for chromothripsis tumors, BGB or cisplatin combos (AID 1671456); details: UWB1.289 ovarian carcinoma cells, stronger effect = higher value;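 further: cells exposed to compound for four days; 0% = vehicle DMSO and 100% = killing by high DMSO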
# [12] = LFS_MB_2R medulloblastoma cell growth inhibition, synergistic combos for chromothripsis tumors, cisplatin combos (AID 1671457); details: LFS_MB_2R medulloblastoma cells, stronger effect = higher value;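 further: cells exposed to compound for four days before readout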
# [13] = MDA-MB-436 breast carcinoma cell growth inhibition, synergistic combos for chromothripsis tumors, BGB or cisplatin combos (AID 1671458; call rule not given here;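 further: cells exposed for 96 hours; 0% = vehicle DMSO and 100% = killing by high DMSO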); details: MDA-MB-436 breast carcinoma growth inhibition, drug combinations, stronger effect = higher value
# [14] = UWB1.289_BRCA1 ovarian cancer growth, cell-based, BGB or cisplatin combinations (AID 1671459); details: UWB1.289 BRCA1 ovarian carcinoma, drug combinations, stronger effect = higher value
# [15] = human astrocyte viability loss, single and combined drugs, cytotoxicity control for chromothriptic childhood tumor combination screen, cell-based, BGB or cisplatin IC20 combos (AID 1671460); details: Human astrocytes, drug combinations, stronger effect = higher value;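 further: cells exposed to compounds for 96 hours before viability readout; 0% = vehicle and 100% = killing control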
# [16] = growth inhibition of BT084 medulloblastoma cells, cell-based, ICGC_MB145, cisplatin and BGB IC40 combos (AID 1671461); details: drug combinations, stronger effect = higher value;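 further: cells exposed to drugs for 96 hours; 0% = vehicle DMSO and 100% = high DMSO full killing control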
# [17] = growth inhibition of RCMB18 medulloblastoma cells, cell-based, cisplatin and BGB IC40 combos (AID 1671462); details: stronger effect = higher value;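 further: cells exposed to compound for four days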
# [18] = growth inhibition of CRL1545 osteosarcoma cells, cell-based, cisplatin and BGB IC20 combos (AID 1671464); details: stronger effect = higher value;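 further: cells exposed to compound for 96 hours before readout; 0% = vehicle DMSO and 100% = high DMSO killing control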
# [19] = measured here: combination with BGB IC40, at 0.05 µM
# [20] = measured here: with BGB IC20 combination, at 0.5 µM
# [21] = measured here: with cisplatin IC20 combination, at 0.5 µM
# [22] = measured here: combination with cisplatin, at 0.5 µM
# [23] = measured here: combination with cisplatin, at 5 µM
smiles,measurement,setting,value
CNCc1ccc(-c2cc(-c3nc(-c4ccc(S(=O)(=O)C(C)C)cc4)cnc3N)on2)cc1,AC50,[1],6.61 µM (active)
same,fold change,"[2]; stronger effect = lower value, cell number ratio, induced over uninduced",1.09 (inactive)
same,fold change,[2]; measured here: relative caspase fold change +Dox/-Dox,0.389
same,cell count,"[2]; measured here: total cells with miR-34 induction, stronger effect = lower value",2400
same,cell count,[2]; measured here: total cells without miR-34 induction,2210
same,z-score,"[3]; MELAS cybrid survival, CellTiter-Glo 48 h, stronger effect = higher value",2.18 (active)
same,z-score,"[3]; Rieske KO mouse fibroblast survival, CellTiter-Glo 72 h",-0.548
same,inhibition,"[4]; at 0.5 µM, stronger effect = higher value",-32.1% (inactive) and 15.3% (inactive)
same,inhibition,"[4]; measured here: combination with BGB IC20, at 0.005 µM",12.2% and -16.2%
same,inhibition,"[4]; measured here: combination with BGB IC40, at 0.005 µM",9.32% and -55%
same,inhibition,[4]; [19],-2.44% and -42.7%
same,inhibition,"[4]; measured here: combination with cisplatin, at 0.5 µM, stronger effect = higher value",-68.5% and 16.4%
same,inhibition,"[4]; measured here: combination with cisplatin, at 5 µM, stronger effect = higher value",96.1% and -3.93%
same,inhibition,"[5]; BGB combo, at 5 µM",99.9% and 91.5%
same,inhibition,[5]; at 0.5 µM,81% (active) and 55% (inactive)
same,inhibition,"[5]; cisplatin combo, at 5 µM",99.7% and 98.8%
same,inhibition,[5]; [20],74.7% and 52.8%
same,inhibition,[5]; [21],84.9% and 61.2%
same,inhibition,"[5]; single agent, at 5 µM",99.6% and 97.3%
same,inhibition,"[6]; BGB IC20 combo, at 0.005 µM",10% and -1.43%
same,inhibition,"[6]; BGB IC40 combo, at 0.005 µM",46.6% and 13%
same,inhibition,"[6]; BGB IC40 combo, at 0.05 µM",102%
same,inhibition,[6]; at 0.5 µM,-9.05% (inactive) and -13.1% (inactive)
same,inhibition,"[6]; cisplatin combo, at 0.05 µM",102% and 103%
same,inhibition,"[6]; cisplatin combo, at 0.5 µM",-4.28% and -29.4%
same,inhibition,"[6]; cisplatin combo, at 5 µM",0.208% and -7.66%
same,inhibition,"[6]; measured here: 5 uM single agent, at 5 µM",4.2% and -17.2%
same,inhibition,[7]; at 0.5 µM,-10.6% (inactive) and -30.6% (inactive)
same,inhibition,[7]; [19],-16.3% and -24.4%
same,inhibition,[7]; [22],-6.99% and -51.5%
same,inhibition,[7]; [23],103% and 92%
same,inhibition,[8]; at 0.5 µM,67.2% (inactive) and 53.2% (inactive)
same,inhibition,"[8]; measured here: with BGB IC20, at 0.5 µM",67.9% and 66.3%
same,inhibition,"[8]; measured here: with BGB IC20, at 5 µM",99.8% and 98.3%
same,inhibition,"[8]; measured here: with cisplatin IC20, at 0.5 µM",78.5% and 60.7%
same,inhibition,"[8]; measured here: with cisplatin IC20, at 5 µM",99.8% and 88.8%
same,inhibition,"[8]; single agent, at 5 µM",99.8% and 79%
same,inhibition,[9]; at 0.5 µM,45.2% (inactive) and 30% (inactive)
same,inhibition,"[9]; measured here: combination with BGB at IC20, at 0.5 µM",27% and 27.5%
same,inhibition,"[9]; measured here: combination with cisplatin at IC20, at 0.5 µM",60.9% and 31.3%
same,inhibition,[10]; at 0.5 µM,87.3% (active) and 58.6% (inactive)
same,inhibition,"[10]; measured here: combo with BGB at IC20, at 0.5 µM",82.9% and 61.6%
same,inhibition,"[10]; measured here: combo with cisplatin at IC20, at 0.5 µM",96.2% and 87.4%
same,inhibition,[11]; at 0.5 µM,83% (active) and 72.2% (inactive)
same,inhibition,"[11]; measured here: inhibition with BGB combination, at 0.05 µM",7.96% and -9.18%
same,inhibition,"[11]; measured here: inhibition with cisplatin combination, at 0.05 µM",41.3% and 1.85%
same,inhibition,[12]; at 0.5 µM,13.8% (inactive) and -20% (inactive)
same,inhibition,[12]; [22],29.2% and -5.7%
same,inhibition,[12]; [23],104% and 53.6%
same,inhibition,[13]; at 0.5 µM,55.5% (inactive) and 36% (inactive)
same,inhibition,"[13]; measured here: BGB combination, at 0.5 µM",34.5% and 11.4%
same,inhibition,"[13]; measured here: BGB combination, at 5 µM",82.1% and 63.6%
same,inhibition,"[13]; measured here: cisplatin combination, at 0.5 µM",76.4% and 54%
same,inhibition,"[13]; measured here: cisplatin combination, at 5 µM",109% and 82.4%
same,inhibition,"[14]; BGB combination, concentration series, at 5 µM",101% and 97.7%
same,inhibition,[14]; at 0.5 µM,90.3% (active) and 82.2% (active)
same,inhibition,"[14]; cisplatin combination, concentration series, at 5 µM",84.8% and 106%
same,inhibition,[15]; at 0.5 µM,-32% (inactive) and -35.2% (inactive)
same,inhibition,"[15]; measured here: combo with BGB IC20, at 0.5 µM",-34.1% and -25.6%
same,inhibition,"[15]; measured here: combo with cisplatin IC20, at 0.5 µM",-44.2% and -41.4%
same,inhibition,[16]; at 0.5 µM,29.8% (inactive) and 12.8% (inactive)
same,inhibition,"[16]; cisplatin combination, at 0.5 µM",27.7% and 16.2%
same,inhibition,"[16]; cisplatin combination, at 5 µM",109% and 105%
same,inhibition,"[16]; measured here: BGB IC40 combination 0.05 uM, at 0.05 µM",-22.6% and -25.3%
same,inhibition,"[16]; single agent, at 5 µM",107% and 108%
same,inhibition,[17]; at 0.5 µM,31.8% (inactive) and 0.94% (inactive)
same,inhibition,"[17]; cisplatin combo, at 5 µM",104% and 103%
same,inhibition,"[17]; measured here: BGB IC40 combination, at 0.05 µM",11.9% and -20.4%
same,inhibition,[17]; [22],38.1% and -11.6%
same,inhibition,"[17]; single agent, at 5 µM",101%
same,inhibition,[18]; at 0.5 µM,95% (active) and 91% (active)
same,inhibition,[18]; [20],91.2% and 85.8%
same,inhibition,[18]; [21],96.8% and 93.6%
same,inhibition,"[18]; single agent, at 0.05 µM",35.3% and -10.3%
same,inhibition,"[18]; single agent, at 5 µM",99.8% and 99.5%
